Reference: PubChem BioAssay AID435019 (Southern Research Specialized Biocontainment Screening …, 2010)
About 1,200 (52%) of roughly 2,300 compounds were called active. The set was probably picked from earlier hits. Some of the results follow. Potency and affinity values are given separately. Values without a mark were called inactive. How the calls were made is not given here.

Test: mammalian cell cytotoxicity, dose response, cytotoxicity control for M. tuberculosis inhibitor project (AID 435019);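 further: 0% = background wells and 100% = vehicle-treated cells; lower values mean fewer viable cells so more cytotoxicity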
Settings: cytotoxicity counter-screen; series mostly up to 40 µM; viability: at the top concentration

SMILES	viability
COC(=O)CSc1nnc([C@H](CC(C)C)NC(=O)OC(C)(C)C)o1	93.8%
COC(=O)C(C)Oc1ccc(Cc2ncc(C(F)(F)F)cc2Cl)cc1 (configuration not stated)	101%
CCCCNC(=S)Nc1ccc2cn[nH]c2c1	98.4%
COC(=O)[C@H](CC(C)C)NC(=O)c1cc2c(cn1)[nH]c1ccccc12	92.3%
CCc1nc2ccccc2c(C(=O)Nc2cc(C)ccc2C)c1C	81.3%
O=C(Oc1ccc2ccccc2c1)c1cncc(Br)c1	87.4%
N=C1C(c2nc3ccccc3[nH]2)=C(O)CN1NC(=O)c1c[nH]c2ccccc12	99.7%
CCCCn1c(N)c(N(CC(C)C)C(=O)c2oc3c(Cl)cccc3c2C)c(=O)[nH]c1=O	91%
Cc1ccc(CN2CC(C(=O)OCc3ccccc3Cl)CC2=O)cc1 (configuration not stated)	92.4%
CCOC(=O)CSc1ncnc2c1sc1nc(N3CCOCC3)c3c(c12)CCCC3	83.6%
COc1ccc(NC2=C(C(C)=O)C(c3ccc4c(c3)OCO4)C(C(C)=O)C(C)(O)C2)cc1 (configuration not stated)	94%
CCCNC(=O)NC(=O)COc1ccc2oc3ccccc3c2c1	94%
COc1ccc(-c2cc3n(n2)CCc2nc4ccccc4n2-3)cc1	81.9%
NNC(=S)Nc1ccccc1Cl	81.6%
CCCCCOC(=O)Nc1nnc(CCCCC)s1	96.8%
O=C(CSc1nnnn1-c1ccc2c(c1)OCCO2)OC1CCCCC1	98.5%
C=CCc1c(C)nc2ccc(C(=O)OCC)cc2c1Cl	85.8%
C/C(=N\Nc1nc2c(s1)CCCC2)c1ccccc1	93.5%
O=C(Nc1nc2c(s1)CCCC2)c1cc(-c2ccc3c(c2)OCO3)nc2ccccc12	94.1%
COC(=O)c1ccc2c(=O)[nH]c(CSc3nc(C)cs3)nc2c1	94.4%
C/C(=N\Nc1ccc([N+](=O)[O-])cc1)c1cccc(N)c1	96.7%
O=C1c2ccccc2S(=O)(=O)c2cc(C(=O)N3CCN(c4c(Cl)cncc4Cl)CC3)ccc21	86.1%
O=C(/C=C/c1ccc(OCCCF)cc1)Nc1ccnc(-c2ccncc2)n1	89.6%

SMILES	viability
CCCCOC1CC(c2ccc(OCc3ccc(OC)cc3)c(OC)c2)N(C)O1 (configuration not stated)	81.5%
CO/N=C\CC(=O)Nc1ccc(Oc2ccccc2)cc1	63.6%
O=C1C(=O)N(c2ccccc2)c2ccccc21	96.8%
O=C1c2ccccc2C(=O)N1Nc1ccccc1	99.7%
CC(=O)c1c(N2CCCC2)[nH]c(-c2ccccc2)nc1=S	96%
Cc1ccc(-c2cccc(NC(=O)C3C4C=CC(C4)C3C(=O)O)c2)o1 (configuration not stated)	88.6%
NC(=O)/C(=N\OC(=O)c1ccco1)c1nc(-c2ccc(Br)cc2)cs1	86.2%
CCOC(=O)C(C)Oc1ccc(NC(=O)C(Cl)(Cl)Cl)cc1 (configuration not stated)	92.1%
CCOC1OC(=O)C(Cl)=C1Nc1ccccc1C (configuration not stated)	94.2%
COc1ccc(-c2ccc(=O)n(Cc3c(F)cccc3Cl)n2)cc1	89.1%
O=C(c1ccccc1)C1CN(Cc2ccccc2)CCC1(O)c1ccccc1 (configuration not stated)	81.6%
CCCCn1cnc2cc(NCc3cccc(OC)c3O)ccc21	91%
c1ccc(Cn2nnc3c(N4CCc5ccccc5C4)ncnc32)cc1	80.2%
Oc1ccc(F)c2cccnc12	98.7%
COc1c(C)cc(C(=O)C2CCCN(Cc3ccccn3)C2)cc1C (configuration not stated)	90.1%
CCOC(=O)N1CCN(C(=O)COC(=O)C2CCN(S(=O)(=O)c3c(Cl)cccc3Cl)CC2)CC1	97%
COC(=O)c1cc(Sc2cccc(Cl)c2Cl)ccn1	83.8%
CCOC(=O)Oc1ccc2oc(C)c(C(=O)OCCOC)c2c1	96.6%
Cc1nc(SCC(=O)NCC2CCCO2)c2c3c(sc2n1)CCCC3 (configuration not stated)	85.9%
COc1ccc(-c2cc(-c3ccc(OC)cc3)[nH]n2)cc1	80.1%
Cc1ccc2nc(-c3cccc(Br)c3)cc(C(=O)NC3=NCCS3)c2c1	80.2%
O=C(OCC(=O)N1CCN(c2ccccc2)CC1)c1cnc(Cl)c(Cl)c1	91.1%
CCOC(=O)N1CCC(n2c(SCC(=O)OCc3ccccc3)nc3ccsc3c2=O)CC1	87.9%

SMILES	viability
CCCC12CN3CC(CCC)(CN(C1)C3c1ccccn1)C2=O (configuration not stated)	93.6%
C(=N\N1CCN(C2c3ccccc3-c3ccccc32)CC1)/c1ccccn1	82.1%
CCOC(=O)Cn1c(-c2ccccc2)ccc(C#N)c1=O	92.6%
CCOc1[nH]n(-c2ccccc2)c(=O)c1C=Nc1ccc(OC)cc1	94.3%
COCCNC(=S)N/N=C(\C)c1ccc(OC)cc1	89.5%
COc1ccccc1/C(C)=N/NC(=S)NCc1ccccc1	87.8%
CCOC(=O)c1cc(-c2csc(Nc3c(C)cc(C)cc3C)n2)on1	104%
O=C(CCN1C(=O)C2CCCCC2C1=O)Nc1nc(-c2ccc(F)c(F)c2)cs1 (configuration not stated)	97.2%
Nc1c(-c2ccccn2)cnn1-c1nc(-c2ccc(F)cc2)cs1	88.1%
CCCOc1ccc2oc(=O)c3c(c2c1)CCCN3C(=O)CN1CCN(c2ncccn2)CC1	92.2%
CCOC(=O)c1cc(/C(C)=N/OC(=O)c2ccc(C(C)(C)C)cc2)on1	91.9%
O=C(Nc1cc(N2CCOCC2)ncn1)NC1(C(F)(F)F)Oc2ccc(Cl)cc2O1 (configuration not stated)	85.2%
CCc1ccc(-c2csc(-c3c[nH]c4ccccc34)n2)cc1	91%
Cc1ccc(CNc2ccc3c(c2)ncn3C(C)(C)C)cc1	85.7%
CCn1c(SCC(=O)N(C)CCC#N)nc2cc(S(=O)(=O)N3CCOCC3)ccc21	98%
CCc1ccc(N=Nc2ccc(O)c3[nH]cnc23)cc1	82.3%
C=CCOc1ccc(/C=C/C(=O)OCC(=O)NCC2CCCO2)cc1 (configuration not stated)	95.9%
CCCCOC(=O)CCN1C(=O)/C(=C2\SC(=S)N(CCC(=O)OCCCC)C2=O)SC1=S	80.7%
Cc1ccc(NC(=O)Cn2ccsc2=N)c([N+](=O)[O-])c1	101%
COc1ccc(-c2nc(C#N)c(N3CCc4ccccc4C3)o2)cc1OC	81.8%
c1ccc(C2[C@H]3CN(CC4CCCCC4)[C@H](c4ccccc4)C34CC2(c2cccnc2)C4)cc1 (some centres not stated)	93.8%
COc1ccc(NC(C#N)c2ccc(OC)cc2)cc1 (configuration not stated)	96.6%
O=[N+]([O-])c1c(C(Cl)Cl)nn(-c2ccc(Cl)cc2)c1N1CCCCC1	84.8%

SMILES	viability
O=C(COc1ccccc1)NNc1nc2ccccc2s1	99%
O=C(COc1cccc(Oc2ccccc2)c1)Nc1ncccn1	93.8%
O=C(NC(=S)Nc1cccc2cccnc12)c1ccccc1	100%
C/C(=N\NC(=S)Nc1cccc(C)c1)c1cccc(N)c1	91%
COc1ccc(Oc2ccc(N/C=C/C(=O)C(C)(C)C)cc2)cc1	90.7%
CCOc1ccc(NC(=S)Nc2ccc(C)c([N+](=O)[O-])c2)cc1	90.6%
O=c1c2c(-c3ccccc3)csc2ncn1/N=C/c1ccc(O)c([N+](=O)[O-])c1	88.3%
Cc1cc(C)n2nc(N)c(N=Nc3ccccc3)c2n1	95.7%
Cc1ccccc1-n1c(O)c(C=Nc2ccc3c(c2)OCO3)c(=O)[nH]c1=O	104%
S=c1[nH]c2ccc3ccccc3c2[nH]1	86.2%
CC1CN(C(=S)SCC(=O)c2ccc([N+](=O)[O-])cc2)CC(C)O1 (configuration not stated)	93.9%
Cc1ncsc1CCOC(=O)c1ccc([N+](=O)[O-])cc1	94.8%
O=C(c1ccc(CNc2c(N3CCCC3)c(=O)c2=O)cc1)N1CC=C(c2ccccc2)CC1	91.6%
O=c1oc(-c2cccs2)nc2c1cnn2-c1ccccc1	97.4%
Cc1nc2ccc(NC(=O)N(C(C)C)C(C)C)cc2s1	93.6%
CCN1c2ccccc2N(C)C1(C)c1ccccc1 (configuration not stated)	94.9%
COC(=O)CSc1ncnc2c1sc1nc3c(cc12)COC(C)(C)C3	82.5%
Cc1ccc(NC(=O)COC(=O)C(NS(=O)(=O)c2ccc(Cl)cc2)C(C)O)cc1C (configuration not stated)	86.8%
Fc1ccc(N/N=C2/CC(c3ccccc3)Oc3ccccc32)c(F)c1 (configuration not stated)	97.5%
CCCCc1cc(=O)oc2cc(O)ccc12	86.2%
CCCCN1C(=N)N([C@@H](CCC)CN2CCC[C@H]2CN2C(N)=NC[C@@H]2Cc2ccccc2)C[C@H]1Cc1ccccc1	92.3%
O=C(CNC(=O)c1ccc(Cl)cc1)c1ccc(Cl)cc1	87.5%
CCOC(=O)COc1cc(O)c2c(=O)cc(-c3ccccc3)oc2c1	102%

SMILES	viability
CC(=O)/C=C(\C)Nc1ccccc1O	84.8%
N#Cc1nccnc1S(=O)(=O)c1cccs1	99.3%
CCOC(=O)C(=NC1CCS(=O)(=O)C1)NNc1ccc(Br)cc1 (configuration not stated)	99.3%
O=C(C[n+]1ccc(C(=O)c2ccccc2)cc1)Nc1ccc(C(F)(F)F)cc1	104%
C/C(=N\NC(N)=S)c1ccc(Cl)s1	88.2%
O=C(C/C=N\OCc1ccc([N+](=O)[O-])cc1)Nc1ccc(F)cc1F	96.9%
O=C(NNc1ccc([N+](=O)[O-])cc1)c1ccco1	101%
CC1=C(C)C(=O)C(CCCCC#CCCCC#CCO)=C(C)C1=O	84.5%
CC1CCCCC1NC(=O)c1ccc2c(c1)[nH]c(=O)n2C1CCCC1 (configuration not stated)	94.4%
CCCCOC(=O)CSc1nnc(-c2ccc(Cl)cc2Cl)o1	95.3%
COc1ccc(N=Cc2c(O)cc(C)oc2=O)cc1	92.7%
COc1ccc(-c2cc(O)cc(O)c2)cc1	84.8%
Cn1c(N)c(C(=O)COC(=O)c2ccc([N+](=O)[O-])o2)c(=O)n(C)c1=O	87.2%
CSc1cccc(N=C2C(=O)Nc3ccccc32)c1	92.1%
Fc1ccc(-c2nnc(CSc3nnc(-c4cccs4)o3)o2)cc1	95.8%
Cc1ccc(Nc2nc(CSc3nnc(-c4cccs4)o3)cs2)cc1	86.8%
CCCNC(=S)Nc1ccc(Nc2ccccc2)cc1	83%
COc1ccc(NC(=O)CN(C)CC(=O)Nc2sc3c(c2C(N)=O)CCC3)cc1	90.6%
CCOC(=O)N1CCN(C(=O)CSc2nnc(-c3ccc(Cl)s3)o2)CC1	95.8%
CC1(C)CC(=O)C2=C(C1)OC(N)=C([N+](=O)[O-])C2c1ccc(C#N)s1 (configuration not stated)	84.6% [at 20 µM]
